# Results reported in PubChem BioAssay AID1159580 (chemical genetic matrix, 2015).
# Where “and” joins values, the source holds several entries; their conditions need not be identical. Equal entries are not always repeated. About 2,000 (36%) of roughly 5,500 compounds were called active. Another 18% or so got no clear call; they are omitted. The list shows a part of the results. A number with no mark means an inactive call. No stated cut-off is given here; in the data, active means normalized growth mostly below about 0.91 (no sharp cut-off); inconclusive means no clear call, values can overlap the other calls; inactive means mostly above about 0.92.
# Assay: chemical genetic growth profiling, strain panel (AID 1159580);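 further: tested at 20 µM; growth read once vehicle control cultures reached saturation at 30 °C; 1 = growth at the plate median or of vehicle wells; lower values mean less growth of the strain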
# Details: S. cerevisiae deletion strains, growth OD
structure (smiles),measurement,setting,value
COc1cc2ccc(=O)oc2c2ccoc12,normalized growth,"locus YAL021C, strain ccr4, hits give low values",0.941
same,normalized growth,"locus YAL026C, strain drs2, hits give low values",0.859 (active)
same,normalized growth,"locus YAL030W, strain snc1, hits give low values",0.982
same,normalized growth,"locus YBL061C, strain skt5, hits give low values",0.999
same,normalized growth,"locus YBR009C, strain hhf1, hits give low values",0.777 (active)
same,normalized growth,"locus YBR021W, strain FUR4, hits give low values",1.04
same,normalized growth,"locus YBR023C, strain chs3, hits give low values",0.932
same,normalized growth,"locus YBR171W, strain sec66, hits give low values",0.984
same,normalized growth,"locus YBR229C, strain ROT2, hits give low values",0.998
same,normalized growth,"locus YBR231C, strain swc5, hits give low values",0.733 (active)
same,normalized growth,"locus YBR279W, strain paf1, hits give low values",0.99
same,normalized growth,"locus YCL011C, strain gbp2, hits give low values",0.823 (active)
same,normalized growth,"locus YCL016C, strain dcc1, hits give low values",0.828 (active)
same,normalized growth,"locus YCL029C, strain bik1, hits give low values",0.982
same,normalized growth,"locus YCL069W, strain vba3, hits give low values",0.915 (active)
same,normalized growth,"locus YCR088W, strain abp1, hits give low values",1.01
same,normalized growth,"locus YDL005C, strain med2, hits give low values",0.994
same,normalized growth,"locus YDL035C, strain GPR1, hits give low values",0.971
same,normalized growth,"locus YDL040C, strain nat1, hits give low values",1
same,normalized growth,"locus YDL074C, strain BRE1, hits give low values",0.85
same,normalized growth,"locus YDL101C, strain DUN1, hits give low values",0.94
same,normalized growth,"locus YDL134C, strain PPH21, hits give low values",0.964
same,normalized growth,"locus YDL185W, strain tfp1, hits give low values",0.937
same,normalized growth,"locus YDL192W, strain arf1, hits give low values",0.955
same,normalized growth,"locus YDR001C, strain nth1, hits give low values",0.994
same,normalized growth,"locus YDR069C, strain doa4, hits give low values",0.905
same,normalized growth,"locus YDR101C, strain arx1, hits give low values",0.985
same,normalized growth,"locus YDR137W, strain rgp1, hits give low values",1.03
same,normalized growth,"locus YDR159W, strain sac3, hits give low values",0.829 (active)
same,normalized growth,"locus YDR162C, strain NBP2, hits give low values",0.974
same,normalized growth,"locus YDR195W, strain ref2",1.3 [resistant] (active)
same,normalized growth,"locus YDR297W, strain sur2, hits give low values",0.903 (active)
same,normalized growth,"locus YDR318W, strain mcm21, hits give low values",0.965
same,normalized growth,"locus YDR334W, strain swr1, hits give low values",0.772 (active)
same,normalized growth,"locus YDR335W, strain msn5, hits give low values",0.896 (active)
same,normalized growth,"locus YDR388W, hits give low values",1
same,normalized growth,"locus YDR392W, strain spt3, hits give low values",0.665 (active)
same,normalized growth,"locus YDR502C, strain sam2, hits give low values",0.958
same,normalized growth,"locus YEL003W, strain gim4, hits give low values",0.818 (active)
same,normalized growth,"locus YEL037C, strain rad23, hits give low values",0.957
same,normalized growth,"locus YEL061C, strain CIN8 (second series), hits give low values",0.99
same,normalized growth,"locus YER015W, strain faa2, hits give low values",0.92 (active)
same,normalized growth,"locus YER016W, strain bim1, hits give low values",1
same,normalized growth,"locus YER110C, hits give low values",0.975
same,normalized growth,"locus YER111C, strain swi4, hits give low values",1
same,normalized growth,"locus YER155C, strain BEM2 (second series), hits give low values",0.731 (active)
same,normalized growth,"locus YER155C, strain BEM2, hits give low values",1.02
same,normalized growth,"locus YER167W, strain BCK2, hits give low values",1.01
same,normalized growth,"locus YFR010W, strain ubp6, hits give low values",0.915
same,normalized growth,"locus YGL078C, strain dbp3, hits give low values",0.967
same,normalized growth,"locus YGL086W, strain mad1, hits give low values",0.969
same,normalized growth,"locus YGL167C, strain pmr1, hits give low values",0.998
same,normalized growth,"locus YGL173C, strain kem1, hits give low values",0.862 (active)
same,normalized growth,"locus YGL227W, strain vid30, hits give low values",0.999
same,normalized growth,"locus YGL240W, strain doc1, hits give low values",0.692 (active)
same,normalized growth,"locus YGL248W, strain PDE1, hits give low values",0.952
same,normalized growth,"locus YGL253W, strain hxk2, hits give low values",0.892 (active)
same,normalized growth,"locus YGR078C, strain PAC10, hits give low values",0.977
same,normalized growth,"locus YGR135W, strain pre9, hits give low values",0.893 (active)
same,normalized growth,"locus YGR252W, strain gcn5, hits give low values",0.76 (active)
same,normalized growth,"locus YHR013C, strain ard1, hits give low values",0.953
same,normalized growth,"locus YHR027C, strain rpn1, hits give low values",0.881 (active)
same,normalized growth,"locus YHR030C, strain SLT2, hits give low values",1 and 0.986
same,normalized growth,"locus YHR079C, strain IRE1 (second series), hits give low values",0.961
same,normalized growth,"locus YHR079C, strain IRE1, hits give low values",1.02
same,normalized growth,"locus YHR094C, strain hxt1, hits give low values",0.996
same,normalized growth,"locus YHR129C, strain ARP1, hits give low values",1
same,normalized growth,"locus YHR142W, strain chs7, hits give low values",0.838 (active)
same,normalized growth,"locus YHR200W, strain rpn10, hits give low values",0.899 (active)
same,normalized growth,"locus YIL066C, strain RNR3, hits give low values",1
same,normalized growth,"locus YIL073C, strain SPO22, hits give low values",0.957
same,normalized growth,"locus YIL125W, strain kgd1, hits give low values",1.01
same,normalized growth,"locus YIR030C, strain dcg1, hits give low values",0.993
same,normalized growth,"locus YJL092W, strain hpr5, hits give low values",0.973
same,normalized growth,"locus YJL095W, strain BCK1 (second series), hits give low values",0.937
same,normalized growth,"locus YJL095W, strain BCK1, hits give low values",0.906 and 0.992
same,normalized growth,"locus YJL115W, strain asf1, hits give low values",0.883 (active)
same,normalized growth,"locus YJL129C, strain trk1, hits give low values",1.14 [resistant] (active)
same,normalized growth,"locus YJL134W, strain LCB3, hits give low values",1
same,normalized growth,"locus YJL154C, strain vps35, hits give low values",0.996
same,normalized growth,"locus YJL164C, strain tpk1, hits give low values",0.902 (active)
same,normalized growth,"locus YJL166W, strain qcr8, hits give low values",0.826 (active)
same,normalized growth,"locus YJL168C, strain set2, hits give low values",0.983
same,normalized growth,"locus YJL187C, strain SWE1 (second series), hits give low values",0.98
same,normalized growth,"locus YJR043C, strain POL32, hits give low values",0.921
